Each structure is given as a SMILES string. This is part of a sample that, as a whole, favours compounds with a hit. Of some 83,000 tested, about 20% had one in any assay.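 For each line, cells grew in 96-well plates with the test compound present at a single concentration for 48 hours.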 Activity calls are given as the source filed them. The calls were made as follows: active = growth percent below 10; inactive = the rest.

The values that follow come from PubChem BioAssay (NCI).

The assay relates to HL-60(TB) leukemia. In words: NCI-60 one-dose screen, 48 h (100 = growth as untreated, 0 = no growth, -100 = all killed). As to conditions: 10 µM unless noted.
Take `COc1ccc2c(c1)O/C(=C\c1cccc(OCC(=O)Nc3nc(C)c(C)s3)c1)C2=O`: the growth was -77.3% (active).

On to `Cc1cc(N(CCCNc2ccnc3cc(Cl)ccc23)Cc2ccccn2)nc(N2CCOCC2)n1`, for which the growth is 102% (inactive).

`O=C(NC1CC1)c1ccc(-c2nc3ccc4[nH]ncc4c3c3c2CCCC3)cc1`: the growth was 28.6% (inactive).

As to `C[C@H]1[C@H](C)CC[C@]2(C(=O)NCC#CCN3CCN(C)CC3)CC[C@]3(C)C(=CC[C@@H]4[C@@]5(C)Cc6c([nH]c7ccccc67)C(C)(C)[C@@H]5CC[C@]43C)[C@H]12`, the growth is 63.9% (inactive).

Turning to `CC(C)N=C1CCCC1C(=S)SSC(=S)C1CCCC1=NC(C)C` (stereo not given), the growth is 75.8% (inactive).

Consider `O=C(/C=C/c1c(Cl)nc2sccn12)c1ccc(F)c(F)c1`, for which the growth is 78.3% (inactive).

Turning to `Cc1cc(C(=O)NOCCO)c(Nc2ccc(I)cc2F)n(C)c1=O`, the growth is 20.8% (inactive).

As for `O=C(NNC(=O)c1ccc([N+](=O)[O-])cc1)c1ccc([N+](=O)[O-])cc1`, the growth is 88.3% (inactive).

In the case of `COc1ccc(C2CC(c3ccc(-c4ccccc4)cc3)=NN2c2ccc(S(N)(=O)=O)cc2)cc1` (stereo not given), the growth is 69.4% (inactive).

With `CN(Cc1ccccc1)c1nc(Cl)c(C2CC(c3ccccc3)=NN2c2ccccc2)s1` (stereo not given), the growth was 100% (inactive).

Turning to `CCOC(=O)C#Cc1c(CC(=O)OCC)nnn1[C@H]1O[C@@H](CO)[C@@H]2OC(C)(C)O[C@@H]21`, the growth is 38% (inactive).

Consider `CN(C)C(=O)c1ccc(SC(=S)NCc2ccccc2)cc1`, for which the growth was -32% [100 µM] (active).

`COc1cc(-c2csc(NC(=O)Nc3ccc(C(F)(F)F)cc3)n2)cc(OC)c1OC`: the growth was -13.8% (active).

As to `COc1cc(/C=N\NC(=O)CN2CCN(c3cc4c(cc3F)c(=O)c(C(=O)N/N=C/c3ccc(O)c(OC)c3)cn4C3CC3)CC2)ccc1O`, the growth is 75.4% (inactive).

`COc1cccc(CC(C)=C(c2ccc(OCCN3CCCCC3)cc2)c2ccc(OCCN3CCCCC3)cc2)c1`: the growth is -57.5% (active).

On to `Brc1ccc(Br)nn1`, for which the growth is -32.7% (active).

Consider `CCCCCCCC/C=C\CCCCCCCCOc1cccc(CC(=O)NCC[N+]2(C)CCOCC2)c1`, for which the growth was 67.6% (inactive).

As to `O=C(c1ccc(Cl)cc1)c1ccccc1Cl`, the growth is 96.4% (inactive).

Regarding `C=CCOC(=O)Nc1cccn([C@H](Cc2ccccc2)C(=O)NCCC(C)C)c1=O`, the growth was 95.1% (inactive).

As for `NS(=O)(=O)c1ccc(NCC(=O)Nc2ccc(-c3nc4ccccc4s3)cc2)cc1`, the growth was 33.4% (inactive).

As to `N[C@@H](CC/[N+]([O-])=N/O)C(=O)O`, the growth was 110% (inactive).

On to `N#CC1=CC2CN(Cc3ccccc3)C1C1C(=O)N(c3ccccc3)C(=O)C21` (stereo not given), for which the growth was 76% (inactive).

Turning to `Brc1cnc2[nH]cc(-c3nnc(-c4ccccc4)o3)c2c1`, the growth was 94.5% (inactive).

In the case of `COc1cc2c(cc1OC)-c1cc(OC)c(OC)cc1C(CN(C)C)C2` (stereo not given), the growth was 69.8% [100 µM] (inactive).

With `COc1cc(OC)c(/C=C/c2ccc3ccccc3[n+]2C)c(OC)c1`, the growth is -29.5% (active).

Consider `CCC(c1ccccc1)C(CC)c1ccc(O)c(O)c1` (stereo not given), for which the growth was 68% (inactive).

With `C[C@H]1[C@H](C)CC[C@]2(CO)CC[C@]3(C)C(=CC[C@@H]4[C@@]5(C)Cc6c([nH]c7ccccc67)C(C)(C)[C@@H]5CC[C@]43C)[C@H]12`, the growth is 81.7% (inactive).

As to `COc1ccc(/C=C2\N=C3Sc4cc(Cl)ccc4C(=O)N3C2=O)cc1`, the growth is 92.4% (inactive).

For the compound `N#Cc1cc(-c2ccnc(Nc3ccc(NC(=O)CCl)cc3)n2)ccc1N1CCCC1`, the growth was -49.2% (active).

With `CN1CCN(Cc2ccc(NC(=O)c3cccc(C#Cc4c(N)ncc5ccc(F)cc45)c3)cc2C(F)(F)F)CC1`, the growth was -53.7% (active).

For `Fc1ccc(Nc2ncnc3ccc(-c4cn[nH]c4)cc23)cc1Cl`, the growth is 83.7% (inactive).

Turning to `CN(C)c1ccc(N=Nc2ccc3ccccc3c2)cc1`, the growth is 61.6% (inactive).

Take `c1ccc2c(c1)OC1OC2Oc2ccccc21`: the growth was 80% (inactive).

Regarding `CCSc1nc2ccccc2o1`, the growth was 97.5% (inactive).

Take `COc1ccc(-c2oc3cc(O)c(OC)c(O)c3c(=O)c2OC)cc1O`: the growth was -8.34% (active).

Take `CN=C(NC)N/N=C(C)\C=N\NC(=NC)NC`: the growth was 99% (inactive).

Regarding `C#Cc1cccc(Nc2ncnc3ccc(NC(=O)c4ccccc4)cc23)c1`, the growth is 71.9% (inactive).

For `O=C(Nc1cc(Cl)ccc1O)c1ccccc1Nc1ccnc(C(F)(F)F)c1`, the growth is -38.1% (active).

Take `CN(C)C(=S)N=Nc1c(O)[nH]c2ccccc12`: the growth was -40.3% (active).

`Oc1[nH]c2ccc(Cl)cc2c1/C=c1/ccc2c(c1)N=C(c1cccs1)N=2`: the growth was 98.4% (inactive).
